Experimental data from PubChem BioAssay (Tox21).
Results filed as inconclusive are left out. Activity calls are given as the source filed them. Unless noted, the call rests on the fitted dose curve.

Columns and labels:
[1] = Nuclear factor erythroid 2-related factor 2/antioxidant responsive element (Nrf2/ARE) small molecule agonists: qHTS cell viability counter screen in human keratinocytes (AID 1919968; active means well fitted curve in the direction sought with a large enough effect in the repeat runs; an effect the other way counts as inactive or inconclusive; further: nearly all actives have a fitted effect of over 55% in size)
Procedure, shortened: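 Fluorescence read-out from CellTiter-Fluor after 1 h at 37 C. Wells held HaCaT-derived ARE-luciferase reporter cells (1,500/well) treated 23 h with DMSO-dissolved compounds. Run in the same wells as the luciferase agonist read.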

[2] = Nuclear factor erythroid 2-related factor 2/antioxidant responsive element (Nrf2/ARE) small molecule agonists: luciferase reporter gene qHTS assay in human keratinocytes (AID 1919969); further: nearly all actives have a fitted effect of over 35% in size
[3] = biological target: Gonadotropin-releasing hormone receptor (Homo sapiens) (UniProt P30968); test: Human gonadotropin-releasing hormone receptor (GnRHR) small molecule agonists, calcium flux assay in GnRHR-HEK293 cells (AID 1920063); further: nearly all actives have a fitted effect of over 35% in size
Sequence of Gonadotropin-releasing hormone receptor (Homo sapiens) (P30968 whole entry, looked up): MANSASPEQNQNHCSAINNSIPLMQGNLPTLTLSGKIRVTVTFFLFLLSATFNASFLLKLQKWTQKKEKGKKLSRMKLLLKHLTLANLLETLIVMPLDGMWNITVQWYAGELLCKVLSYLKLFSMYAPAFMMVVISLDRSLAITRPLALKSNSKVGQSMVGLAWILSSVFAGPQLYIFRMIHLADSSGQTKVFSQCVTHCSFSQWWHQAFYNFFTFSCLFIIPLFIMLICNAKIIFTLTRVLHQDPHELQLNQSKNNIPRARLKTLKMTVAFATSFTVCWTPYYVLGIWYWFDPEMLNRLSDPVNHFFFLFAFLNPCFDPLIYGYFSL
Procedure, shortened: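 Calcium-dye fluorescence, Ex/Em=480/540, recorded every 1 sec over 3 min after compound addition to GnRHR-HEK293 cells. Cells had been seeded 18 hours earlier and dye-loaded for 1 hour at 37 C. Fifteen concentrations, triplicates.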

[4] = biological target: KiSS-1 receptor (Homo sapiens) (UniProt Q969F8); test: Human kisspeptin (KISS1R) small molecule agonists, calcium flux assay in KISS1R-HEK293 cells (AID 1920064; active means well fitted curve in the direction sought with a large enough effect in the repeat runs; an effect the other way counts as inactive or inconclusive)
Sequence of KiSS-1 receptor (Homo sapiens) (Q969F8 whole entry, looked up): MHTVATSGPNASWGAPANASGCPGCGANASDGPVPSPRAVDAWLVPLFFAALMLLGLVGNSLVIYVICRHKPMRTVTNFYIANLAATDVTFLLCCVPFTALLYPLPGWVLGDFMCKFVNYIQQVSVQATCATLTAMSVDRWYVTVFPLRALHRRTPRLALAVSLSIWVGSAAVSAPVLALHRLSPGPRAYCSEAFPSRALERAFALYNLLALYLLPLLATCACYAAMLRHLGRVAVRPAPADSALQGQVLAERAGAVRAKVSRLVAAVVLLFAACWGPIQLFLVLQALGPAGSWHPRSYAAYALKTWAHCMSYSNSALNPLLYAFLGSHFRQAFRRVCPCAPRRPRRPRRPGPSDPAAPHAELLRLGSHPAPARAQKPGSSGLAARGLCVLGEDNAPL
Procedure, shortened: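 Calcium flux read-out: kinetic fluorescence at Ex/Em=480/540, 1 s intervals over 3 min, after pin-tool compound addition to dye-loaded KISS1R-HEK293 cells. Fifteen concentrations, triplicates.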

[5] = G protein-coupled receptor (GPCR) small molecule agonists, calcium flux assay: HEK293 wild type cell line counter screen (AID 1920065)
Procedure, shortened: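 Agonist mode; 18 h seeding at 37 C, 1 h dye load at 37 C; compounds pinned from DMSO, ATP as positive control; kinetic fluorescence 480/540 nm, 3 min, 1 s reads; 15 concentrations, triplicate.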

[6] = p53 small molecule agonists, cell-based qHTS assay with human liver microsomes (AID 1963577);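 further: p53 response element beta-lactamase reporter cells with liver microsomes plus NADPH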
Procedure, shortened: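 Reporter activation was measured by LiveBLAzer fluorescence intensity in p53RE-bla cells, which had been exposed to compounds for 16 h at 37 C alongside 0.5 mg/mL human liver microsomes and 0.5 mg/mL NADPH (final concentrations).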

[7] = p53 small molecule agonists, cell-based qHTS assay with rat liver microsomes (AID 1963578)
Procedure, shortened: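 Compound in DMSO added to p53RE-bla cells 5 h post-plating; rat microsomes/NADPH 0.5 mg/mL final; 16 h, 37 C; LiveBLAzer 2 h RT.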

[8] = p53 small molecule agonists, cell-based qHTS assay with human liver microsomes: qHTS cell viability counter screen (AID 1963579); further: nearly all actives have a fitted effect of over 45% in size
Procedure, shortened: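 HLM-supplemented (0.5 mg/mL final) and NADPH-supplemented (0.5 mg/mL final) p53RE-bla cultures, 4,000 cells per well, were dosed with compounds in DMSO for 16 h at 37 C; luminescent ATP detection (CellTiter-Glo, 30 min, room temperature) quantified surviving cells.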

[9] = p53 small molecule agonists, cell-based qHTS assay with rat liver microsomes: qHTS cell viability counter screen (AID 1963580); further: nearly all actives have a fitted effect of over 45% in size
Procedure, shortened: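 After the beta-lactamase ratio was read, CellTiter-Glo was added to the same wells and luminescence measured at 30 min; cells had been treated 16 h at 37 C with compounds, rat liver microsomes and NADPH (0.5 mg/mL final each).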

[10] = p53 small molecule agonists, cell-based qHTS assay: qHTS cell viability counter screen (AID 1963581); further: nearly all actives have a fitted effect of over 45% in size
Procedure, shortened: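 Cytotoxicity read-out: ATP-based luminescence (CellTiter-Glo, 30 min RT) measured in the same wells as the p53 reporter assay, HCT-116 p53RE-bla cells, 16 h compound exposure at 37 C.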

[11] = p53 small molecule agonists, cell-based qHTS assay (AID 1963582; active means well fitted activation curve with a large enough effect in the signal ratio in the repeat runs, not every such curve was filed as active; the % refers to the signal ratio)
Procedure, shortened: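 Fluorescence intensity read-out of a beta-lactamase reporter under a p53 response element. Cells were exposed to DMSO-dissolved compounds for 16 h at 37 C, then developed with FRET substrate for 2 h at RT.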

[12] = biological target: 5-hydroxytryptamine receptor 2A (Homo sapiens) (UniProt P28223); test: 5-hydroxytryptamine receptor 2A (HTR2A) small molecule antagonists, cell-based qHTS assay (AID 1963586); further: nearly all actives have a fitted effect of over 45% in size
Sequence of 5-hydroxytryptamine receptor 2A (Homo sapiens) (P28223 whole entry, looked up): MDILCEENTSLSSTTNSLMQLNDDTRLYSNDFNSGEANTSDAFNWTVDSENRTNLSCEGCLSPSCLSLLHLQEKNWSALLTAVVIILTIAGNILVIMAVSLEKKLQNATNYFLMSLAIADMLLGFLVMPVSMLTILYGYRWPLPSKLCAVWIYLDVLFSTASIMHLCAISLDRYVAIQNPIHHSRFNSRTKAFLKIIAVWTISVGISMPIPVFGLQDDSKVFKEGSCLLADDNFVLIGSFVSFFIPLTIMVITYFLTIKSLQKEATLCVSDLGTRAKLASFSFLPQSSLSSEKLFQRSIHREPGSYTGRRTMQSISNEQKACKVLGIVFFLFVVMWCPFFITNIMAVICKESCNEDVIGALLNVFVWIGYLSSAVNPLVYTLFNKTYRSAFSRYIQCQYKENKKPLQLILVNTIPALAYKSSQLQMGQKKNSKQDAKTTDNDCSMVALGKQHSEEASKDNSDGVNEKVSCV
Procedure, shortened: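 CHO cells stably expressing human HTR2A were plated for 18 h at 37 C, then loaded with calcium dye for 1 h. Compounds were preincubated 5 min at room temperature before DOI (4 nM solution) was added. Kinetic fluorescence was read for 3 min.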

[13] = biological target: Muscarinic acetylcholine receptor M1 (Homo sapiens) (UniProt P11229); test: Cholinergic receptor muscarinic 1 (CHRM1) small molecule antagonists, cell-based qHTS assay (AID 1963588); further: nearly all actives have a fitted effect of over 40% in size; further: potency means the concentration at half of the fitted maximal effect
Sequence of Muscarinic acetylcholine receptor M1 (Homo sapiens) (P11229 whole entry, looked up): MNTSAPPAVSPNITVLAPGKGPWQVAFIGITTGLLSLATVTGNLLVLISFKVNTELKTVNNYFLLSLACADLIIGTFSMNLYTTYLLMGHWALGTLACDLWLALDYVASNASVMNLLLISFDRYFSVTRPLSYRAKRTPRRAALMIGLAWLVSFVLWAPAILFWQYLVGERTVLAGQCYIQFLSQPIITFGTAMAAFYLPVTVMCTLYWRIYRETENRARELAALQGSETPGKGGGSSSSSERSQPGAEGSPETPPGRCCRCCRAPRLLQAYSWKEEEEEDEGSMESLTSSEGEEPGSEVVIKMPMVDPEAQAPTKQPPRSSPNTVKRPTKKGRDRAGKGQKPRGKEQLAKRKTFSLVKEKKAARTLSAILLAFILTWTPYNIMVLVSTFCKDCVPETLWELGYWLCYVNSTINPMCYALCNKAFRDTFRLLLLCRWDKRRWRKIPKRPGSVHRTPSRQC
Procedure, shortened: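 Compounds were tested at 15 concentrations in three independent runs. Dye-loaded CHRM1-CHO cells were exposed 5 min at room temperature before stimulation by acetylcholine added at 50nM. Intracellular calcium was read kinetically on FDSS for 3 min.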

[14] = biological target: Muscarinic acetylcholine receptor M1 (Homo sapiens) (UniProt P11229); test: Cholinergic receptor muscarinic 1 (CHRM1) small molecule agonists, cell-based qHTS assay (AID 1963589); further: nearly all actives have a fitted effect of over 35% in size
Procedure, shortened: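 Calcium flux read-out: kinetic fluorescence at 1 sec intervals after pin-tool compound addition to dye-loaded CHRM1-CHO cells (human M1). Agonist mode; 15 concentrations tested in triplicate independent runs.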

[15] = biological target: D(2) dopamine receptor (Homo sapiens) (UniProt P14416); test: Dopamine D2 receptor (DRD2) small molecule agonists, cell-based qHTS assay (AID 1963594); further: nearly all actives have a fitted effect of over 35% in size
Sequence of D(2) dopamine receptor (Homo sapiens) (P14416 whole entry, looked up): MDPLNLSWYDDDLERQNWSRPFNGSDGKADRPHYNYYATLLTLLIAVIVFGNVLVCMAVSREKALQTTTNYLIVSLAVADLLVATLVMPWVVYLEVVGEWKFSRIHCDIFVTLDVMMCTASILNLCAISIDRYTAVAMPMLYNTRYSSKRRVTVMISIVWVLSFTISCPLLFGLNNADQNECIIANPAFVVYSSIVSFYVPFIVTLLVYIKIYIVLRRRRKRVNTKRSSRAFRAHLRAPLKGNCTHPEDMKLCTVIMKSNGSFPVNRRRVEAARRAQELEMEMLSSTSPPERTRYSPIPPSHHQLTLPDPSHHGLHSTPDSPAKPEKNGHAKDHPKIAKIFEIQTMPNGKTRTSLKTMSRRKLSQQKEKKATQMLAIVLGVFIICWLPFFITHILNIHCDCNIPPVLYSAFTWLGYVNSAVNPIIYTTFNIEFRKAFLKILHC
Procedure, shortened: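 HEK293 cells stably expressing human DRD2, pre-treated with PDE inhibitor Ro20-1724 (0.1 mM final) and compound 10 min at room temperature, then stimulated with NKH477 (200nM […]) for 30 min. cAMP read by HTRF (665/620 nm).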

[16] = biological target: D(2) dopamine receptor (Homo sapiens) (UniProt P14416); test: Dopamine D2 receptor (DRD2) small molecule antagonists, cell-based qHTS assay (AID 1963595; active means well fitted inhibition curve with a large enough effect in the signal ratio in the repeat runs, with a control signal flat; the % refers to the signal ratio)
Procedure, shortened: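 Human DRD2 antagonist qHTS measuring cAMP by HTRF. The cells are exposed to compound for 10 min, then to NKH477 (200 nM) and quinpirole (12 nM) for 30 min at RT, with Ro20-1724 (0.1 mM) present throughout.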

[17] = biological target: 5-hydroxytryptamine receptor 2A (Homo sapiens) (UniProt P28223); test: 5-hydroxytryptamine receptor 2A (HTR2A) small molecule agonists, cell-based qHTS assay (AID 1963587); further: nearly all actives have a fitted effect of over 30% in size
Procedure, shortened: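 CHO cells stably expressing human HTR2A, plated 18 h, loaded with calcium dye 1 h at 37 C. Agonist mode: compounds added and intracellular calcium fluorescence recorded kinetically for 2 min at 1 sec intervals.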

[18] = cAMP Responsive Elements (CRE) small molecule agonists, cell-based qHTS assay (AID 1963590)
Procedure, shortened: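 Beta-lactamase reporter readout: LiveBLAzer B/G FRET substrate, 2 h at room temperature, added after 3 h compound treatment of CRE-bla HEK 293T cells at 37 C/5% CO2.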

[19] = cAMP Responsive Elements (CRE) small molecule antagonists, cell-based qHTS assay (AID 1963591; active means well fitted inhibition curve with a large enough effect in the signal ratio in the repeat runs, not every such curve was filed as active; the % refers to the signal ratio)
Procedure, shortened: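 HEK293T CRE-bla; 18 h preincubation; compound pin-transfer; NKH477 0.25 uM final, 3 h, 37 C; LiveBLAzer FRET substrate 2 h RT.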

[20] = biological target: Beta-2 adrenergic receptor (Homo sapiens) (UniProt P07550); test: Adrenergic beta2 receptor (ADRB2) small molecule antagonists, cell-based qHTS assay (AID 1963592); further: series mostly up to about 92 µM; nearly all actives have a fitted effect of over 50% in size
Sequence of Beta-2 adrenergic receptor (Homo sapiens) (P07550 whole entry, looked up): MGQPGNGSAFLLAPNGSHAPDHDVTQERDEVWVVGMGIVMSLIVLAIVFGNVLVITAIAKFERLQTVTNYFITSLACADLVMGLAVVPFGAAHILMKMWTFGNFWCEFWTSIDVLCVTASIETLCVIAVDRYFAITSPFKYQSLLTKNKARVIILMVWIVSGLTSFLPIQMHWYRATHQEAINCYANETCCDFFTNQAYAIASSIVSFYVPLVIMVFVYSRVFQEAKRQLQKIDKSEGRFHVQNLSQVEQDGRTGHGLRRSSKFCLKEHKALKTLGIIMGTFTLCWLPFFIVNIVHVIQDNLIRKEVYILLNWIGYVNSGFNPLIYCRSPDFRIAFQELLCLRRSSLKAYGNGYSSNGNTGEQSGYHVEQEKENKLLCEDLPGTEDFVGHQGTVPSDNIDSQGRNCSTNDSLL
Procedure, shortened: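 Assay format: CHO-ADRB2 cells, 18-20hr seeding at 37C/5% CO2, then compound plus 1nM isoproterenol agonist mix for 0.5hr RT. Homogeneous time-resolved fluorescence cAMP detection after 1hr, expressed as 665/615 nm ratio.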

Measured: Potency

CCOC(=O)c1cccnc1
inactive: [1] | [2] | [3] | [4] | [5] | [6] | [7] | [8] | [9] | [10] | [11] | [12] | [13] | [14] | [15] | [16]

CCC(=O)c1c(O)cc(O)cc1O
inactive: [1] | [2] | [3] | [4] | [5] | [6] | [7] | [8] | [9] | [10] | [11] | [17] | [13] | [14] | [18] | [19] | [20] | [15] | [16]

CCN(CC)CCOCCOC(=O)C1(c2ccccc2)CCCC1
active: [13] 130 nM
inactive: [1] | [2] | [3] | [4] | [5] | [6] | [7] | [8] | [9] | [10] | [11] | [17] | [14] | [18] | [19] | [20] | [15] | [16]

CCCCC(CC)COC(=O)CC#N (stereo not given)
inactive: [1] | [2] | [3] | [4] | [5] | [6] | [7] | [8] | [9] | [10] | [11] | [12] | [13] | [14] | [18] | [15] | [16]

CNC(=O)c1c(I)c(NC(=O)CCCCC(=O)Nc2c(I)c(C(=O)O)c(I)c(C(=O)NC)c2I)c(I)c(C(=O)O)c1I
inactive: [1] | [2] | [3] | [4] | [5] | [6] | [7] | [8] | [9] | [10] | [11] | [17] | [13] | [14] | [18] | [19] | [20]

Nc1ccc(S(=O)(=O)Nc2ccccn2)cc1
inactive: [1] | [2] | [3] | [4] | [5] | [6] | [7] | [8] | [9] | [10] | [11] | [17] | [13] | [14] | [18] | [19] | [20] | [15] | [16]

C=C1CC[C@H]2O[C@]2(C)CC[C@@H]2[C@@H]1CC2(C)C
inactive: [1] | [2] | [3] | [4] | [5] | [6] | [7] | [8] | [9] | [10] | [11] | [12] | [14] | [18] | [19] | [15] | [16]

CC(=O)N(CC(=O)N(C)C)c1ccccc1
inactive: [1] | [2] | [3] | [4] | [5] | [6] | [7] | [8] | [9] | [10] | [11] | [17] | [13] | [14] | [18] | [19] | [20] | [15] | [16]

CCCCCCCCCCCc1ccccc1
inactive: [1] | [2] | [3] | [4] | [5] | [6] | [7] | [8] | [9] | [10] | [11] | [17] | [13] | [14] | [18] | [19] | [20] | [15] | [16]

O=C(Oc1ccccc1)c1ccccc1C(=O)Oc1ccccc1
inactive: [1] | [2] | [3] | [4] | [5] | [6] | [7] | [8] | [9] | [10] | [11] | [17] | [13] | [14] | [18] | [19] | [20] | [15] | [16]

N#Cc1ccc(C(=O)O)cc1
inactive: [1] | [2] | [3] | [4] | [5] | [6] | [7] | [8] | [9] | [10] | [11] | [12] | [13] | [14] | [18] | [20] | [15] | [16]

CSc1nc(NC2CC2)nc(NC(C)(C)C)n1
inactive: [1] | [2] | [3] | [4] | [5] | [6] | [7] | [8] | [9] | [10] | [11] | [12] | [13] | [18] | [20] | [15] | [16]

Nc1ccc(S(=O)(=O)Nc2ccccc2)cc1
inactive: [1] | [2] | [3] | [4] | [5] | [6] | [7] | [8] | [9] | [10] | [11] | [17] | [13] | [14] | [18] | [19] | [20] | [15] | [16]
